This passage reports inhibition results from ChEMBL document CHEMBL1961873, “Compounds: GSK PKIS; Assays: Nanosyn kinase panel” (2012).

The target in test [1] is Leukocyte tyrosine kinase receptor (Homo sapiens) (UniProt P29376). Conditions: at 1 µM.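 Also: each value is the mean inhibition of LTK.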
The target in test [2] is Tyrosine-protein kinase Lyn (Homo sapiens) (UniProt P07948). Conditions: at 0.1 µM.
For test [3] the target is unchanged. Conditions: at 1 µM.
The target is the same in test [4]. Conditions: at 0.1 µM. The source holds these as a separate data set.
The target is the same in test [5]. The settings on record: at 1 µM. This is another data set of the same source.
Test [6] addresses T1, Tyrosine-protein kinase Mer (Homo sapiens) (UniProt Q12866).
T1 sequence (whole entry): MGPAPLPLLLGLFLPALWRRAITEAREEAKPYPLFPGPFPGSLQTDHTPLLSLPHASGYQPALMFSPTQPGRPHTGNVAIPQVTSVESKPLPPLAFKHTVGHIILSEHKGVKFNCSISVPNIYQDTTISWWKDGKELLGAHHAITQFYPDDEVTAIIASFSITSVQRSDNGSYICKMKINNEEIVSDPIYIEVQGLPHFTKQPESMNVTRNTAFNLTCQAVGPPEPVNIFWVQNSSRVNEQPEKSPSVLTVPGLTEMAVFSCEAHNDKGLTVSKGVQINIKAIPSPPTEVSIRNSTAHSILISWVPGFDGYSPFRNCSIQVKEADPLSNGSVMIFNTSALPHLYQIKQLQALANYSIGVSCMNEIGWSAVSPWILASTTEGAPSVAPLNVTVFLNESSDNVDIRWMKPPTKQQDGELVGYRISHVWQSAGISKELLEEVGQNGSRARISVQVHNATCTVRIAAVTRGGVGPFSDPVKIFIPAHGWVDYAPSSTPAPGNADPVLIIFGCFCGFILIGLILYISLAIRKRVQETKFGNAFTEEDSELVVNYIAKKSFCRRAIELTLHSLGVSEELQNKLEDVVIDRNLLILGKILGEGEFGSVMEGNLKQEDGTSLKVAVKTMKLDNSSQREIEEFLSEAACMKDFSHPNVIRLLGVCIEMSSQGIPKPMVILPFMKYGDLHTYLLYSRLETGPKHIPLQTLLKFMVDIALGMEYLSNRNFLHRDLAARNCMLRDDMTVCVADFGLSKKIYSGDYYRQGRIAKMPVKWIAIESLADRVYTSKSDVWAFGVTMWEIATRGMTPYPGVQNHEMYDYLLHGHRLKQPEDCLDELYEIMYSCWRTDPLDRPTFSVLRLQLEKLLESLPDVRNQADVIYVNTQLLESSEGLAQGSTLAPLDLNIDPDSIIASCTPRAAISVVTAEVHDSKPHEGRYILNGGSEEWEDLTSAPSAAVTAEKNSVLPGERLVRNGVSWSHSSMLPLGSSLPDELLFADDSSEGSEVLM
The settings on record: at 0.1 µM.

The target in test [7] is T1, Tyrosine-protein kinase Mer (Homo sapiens). The settings on record: at 1 µM.
The target of test [8] is Hepatocyte growth factor receptor (Homo sapiens) (UniProt P08581). Conditions: at 0.1 µM.
For test [9] the target is unchanged. The settings on record: at 1 µM.
Test [10] addresses T2, Muscle, skeletal receptor tyrosine-protein kinase (Homo sapiens) (UniProt O15146).
T2 sequence (whole entry): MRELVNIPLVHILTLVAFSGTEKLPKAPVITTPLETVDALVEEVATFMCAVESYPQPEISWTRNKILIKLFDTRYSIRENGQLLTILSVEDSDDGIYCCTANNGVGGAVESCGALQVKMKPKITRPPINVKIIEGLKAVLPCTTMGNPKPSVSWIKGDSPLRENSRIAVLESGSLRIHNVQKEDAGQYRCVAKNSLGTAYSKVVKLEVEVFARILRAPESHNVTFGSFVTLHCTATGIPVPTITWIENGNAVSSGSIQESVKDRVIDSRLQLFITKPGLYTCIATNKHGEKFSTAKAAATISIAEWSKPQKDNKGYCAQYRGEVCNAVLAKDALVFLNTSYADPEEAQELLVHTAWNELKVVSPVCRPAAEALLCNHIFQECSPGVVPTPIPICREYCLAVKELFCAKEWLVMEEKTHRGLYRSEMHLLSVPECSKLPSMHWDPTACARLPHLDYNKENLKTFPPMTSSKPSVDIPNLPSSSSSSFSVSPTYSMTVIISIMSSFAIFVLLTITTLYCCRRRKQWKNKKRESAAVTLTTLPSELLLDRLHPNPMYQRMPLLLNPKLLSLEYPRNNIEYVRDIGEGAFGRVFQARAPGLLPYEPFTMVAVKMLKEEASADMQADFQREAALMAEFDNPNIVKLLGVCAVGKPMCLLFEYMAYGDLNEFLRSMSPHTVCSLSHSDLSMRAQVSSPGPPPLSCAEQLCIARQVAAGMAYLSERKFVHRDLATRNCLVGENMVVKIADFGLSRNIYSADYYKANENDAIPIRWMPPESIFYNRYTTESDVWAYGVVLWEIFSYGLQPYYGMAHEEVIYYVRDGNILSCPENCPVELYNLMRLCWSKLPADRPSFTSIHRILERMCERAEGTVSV
The settings on record: at 0.1 µM.

Hepatocyte growth factor receptor (Homo sapiens), sequence (P08581 whole entry): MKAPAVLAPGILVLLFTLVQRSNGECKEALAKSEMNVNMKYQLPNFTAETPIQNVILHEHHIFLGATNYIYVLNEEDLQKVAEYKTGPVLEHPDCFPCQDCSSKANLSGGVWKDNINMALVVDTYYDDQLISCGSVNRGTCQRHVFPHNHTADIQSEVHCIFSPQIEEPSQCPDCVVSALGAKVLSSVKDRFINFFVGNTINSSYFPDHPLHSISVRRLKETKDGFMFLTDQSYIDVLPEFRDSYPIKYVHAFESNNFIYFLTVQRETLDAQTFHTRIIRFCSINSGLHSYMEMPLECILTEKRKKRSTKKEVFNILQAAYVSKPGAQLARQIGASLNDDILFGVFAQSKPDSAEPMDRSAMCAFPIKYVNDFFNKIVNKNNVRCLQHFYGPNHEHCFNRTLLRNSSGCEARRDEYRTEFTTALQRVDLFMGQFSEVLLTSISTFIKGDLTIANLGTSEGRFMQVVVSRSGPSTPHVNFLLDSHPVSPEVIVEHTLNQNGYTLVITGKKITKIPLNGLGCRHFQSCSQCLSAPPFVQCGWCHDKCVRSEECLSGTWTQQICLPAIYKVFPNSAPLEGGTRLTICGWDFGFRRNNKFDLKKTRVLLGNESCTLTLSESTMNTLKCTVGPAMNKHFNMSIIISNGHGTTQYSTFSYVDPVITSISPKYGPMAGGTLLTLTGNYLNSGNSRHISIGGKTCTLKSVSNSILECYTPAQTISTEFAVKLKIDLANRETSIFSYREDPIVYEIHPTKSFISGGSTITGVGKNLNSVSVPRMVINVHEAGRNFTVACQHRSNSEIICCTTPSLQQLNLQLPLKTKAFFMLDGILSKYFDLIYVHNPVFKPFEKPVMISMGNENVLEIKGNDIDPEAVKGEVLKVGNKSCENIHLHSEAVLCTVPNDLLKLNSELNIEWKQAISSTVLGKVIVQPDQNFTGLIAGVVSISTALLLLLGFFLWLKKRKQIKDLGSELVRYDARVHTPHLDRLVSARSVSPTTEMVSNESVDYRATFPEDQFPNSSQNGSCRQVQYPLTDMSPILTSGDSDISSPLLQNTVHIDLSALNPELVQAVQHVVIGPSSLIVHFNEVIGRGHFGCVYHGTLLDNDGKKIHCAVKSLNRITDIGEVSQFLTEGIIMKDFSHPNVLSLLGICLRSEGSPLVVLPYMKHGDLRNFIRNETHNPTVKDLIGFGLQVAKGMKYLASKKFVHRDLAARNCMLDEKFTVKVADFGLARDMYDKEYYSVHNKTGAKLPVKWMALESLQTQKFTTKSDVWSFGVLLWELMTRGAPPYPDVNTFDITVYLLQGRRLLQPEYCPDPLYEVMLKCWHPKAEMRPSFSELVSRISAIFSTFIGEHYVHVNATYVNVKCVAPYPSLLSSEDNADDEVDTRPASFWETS
Tyrosine-protein kinase Lyn (Homo sapiens), sequence (P07948 2-512 limits assumed): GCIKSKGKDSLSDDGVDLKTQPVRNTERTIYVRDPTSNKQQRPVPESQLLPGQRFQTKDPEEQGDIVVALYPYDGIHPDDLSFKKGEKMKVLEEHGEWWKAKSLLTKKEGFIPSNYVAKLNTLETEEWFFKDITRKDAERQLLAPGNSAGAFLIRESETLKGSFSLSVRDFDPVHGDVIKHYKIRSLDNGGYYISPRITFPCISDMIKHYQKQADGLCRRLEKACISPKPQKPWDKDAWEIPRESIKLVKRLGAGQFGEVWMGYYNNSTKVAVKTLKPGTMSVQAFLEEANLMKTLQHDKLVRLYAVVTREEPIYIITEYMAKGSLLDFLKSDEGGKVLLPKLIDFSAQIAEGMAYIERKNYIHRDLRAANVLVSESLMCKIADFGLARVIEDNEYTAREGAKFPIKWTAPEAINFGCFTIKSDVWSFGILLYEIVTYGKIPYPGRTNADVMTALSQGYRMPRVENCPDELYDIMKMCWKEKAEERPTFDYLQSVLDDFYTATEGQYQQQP
Leukocyte tyrosine kinase receptor (Homo sapiens), sequence (P29376 whole entry): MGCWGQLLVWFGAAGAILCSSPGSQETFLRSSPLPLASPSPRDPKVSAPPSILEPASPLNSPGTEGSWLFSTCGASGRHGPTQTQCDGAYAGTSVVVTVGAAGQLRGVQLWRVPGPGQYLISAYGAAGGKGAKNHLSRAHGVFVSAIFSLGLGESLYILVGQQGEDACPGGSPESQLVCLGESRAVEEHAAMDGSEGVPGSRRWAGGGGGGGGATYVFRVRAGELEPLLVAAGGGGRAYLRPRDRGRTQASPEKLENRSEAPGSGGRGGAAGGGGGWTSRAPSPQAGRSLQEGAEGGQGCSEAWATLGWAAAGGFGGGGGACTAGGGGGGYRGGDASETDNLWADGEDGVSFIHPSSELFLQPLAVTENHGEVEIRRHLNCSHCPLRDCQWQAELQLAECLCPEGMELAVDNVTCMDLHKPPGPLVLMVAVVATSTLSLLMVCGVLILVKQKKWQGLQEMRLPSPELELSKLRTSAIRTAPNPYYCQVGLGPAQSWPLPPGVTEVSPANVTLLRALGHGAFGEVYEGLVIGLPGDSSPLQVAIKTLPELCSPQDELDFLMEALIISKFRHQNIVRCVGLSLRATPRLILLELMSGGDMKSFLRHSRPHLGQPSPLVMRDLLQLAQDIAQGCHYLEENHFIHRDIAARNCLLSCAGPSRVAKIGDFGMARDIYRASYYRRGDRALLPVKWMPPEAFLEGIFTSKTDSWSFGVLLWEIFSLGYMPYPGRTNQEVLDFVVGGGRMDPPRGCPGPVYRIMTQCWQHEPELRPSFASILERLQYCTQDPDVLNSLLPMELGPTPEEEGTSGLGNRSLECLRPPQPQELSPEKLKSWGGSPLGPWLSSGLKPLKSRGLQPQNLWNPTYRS

The inhibition is the drop in the measured response relative to a control, in per cent. As to `CC1=C(C(=O)Nc2ccc3[nH]ncc3c2)C(c2ccc3ccccc3c2)CC(=O)N1` (stereo not given), the inhibition was 3.95% in test [1]; 6.74% in test [2]; 30.8% in [3]; 4.2% in test [4]; 26.2% in test [5]; 0.87% in test [6]. In addition, the inhibition in [7] amounted to 2.79%; in test [8] it was 8.81%; in test [9], 40.3%; in [10], 2.08%.
In the case of `CCN1CCC(CC(=O)Nc2n[nH]c3nc(-c4cccs4)c(Br)cc23)CC1`, the inhibition was 0.89% in test [1]; 0.07% in test [2]; 1.67% in [3]; -0.46% in test [4]; 1.82% in test [5]; -0.67% in [6]. Further, the inhibition is 3.05% in [7], -0.73% in [8], -0.38% in [9] and 0.33% in [10].
For `O=C(Nc1n[nH]c2nc(-c3ccco3)c(Br)cc12)C1CC1`, the inhibition is 0.72% in [1]; 4.37% in test [2]; 4.24% in test [3]; 2.54% in test [4]; 3.6% in [5]; 1.42% in test [6]. The inhibition in test [7] came to 4.5%; in test [8] it was 1.38%; in [9] it was 6.65%; in test [10], 2.24%.
On to `COc1cc(C=NNc2ncnc3c2cnn3-c2ccccc2)ccc1O`, for which the inhibition was determined as 6.55% in test [1]; 17.1% in test [2]; 65.9% in [3]; 13.3% in [4]; 62.8% in test [5]; 6.78% in test [6]. For the same compound, the inhibition in [7] amounted to 34.5%; in test [8], 21.5%; in test [9], 88.6%; in test [10], 7.87%.
With `CCn1c(-c2nonc2N)nc2c(C#CC(C)(C)O)nc(OC[C@@H](N)c3ccccc3)cc21`, the inhibition in test [1] is 9.21%; in test [2], -0.29%; in test [3] it was 1.01%; in test [4] it was -1.22%; in test [5], 0.53%; in [6], -0.92%. Further, the inhibition is 0.47% in test [7], -2.86% in [8], -4.52% in test [9] and -0.69% in test [10].
For `CCn1c(-c2nonc2N)nc2cncc(C(=O)N3CCNCC3)c21`, the inhibition in test [1] was determined as 5.18%; in test [2] it was 5.29%; in test [3] it was 5.94%; in test [4], 1.79%; in test [5], 4.29%; in test [6], 1.99%. Moreover, the inhibition was determined as 2.33% in [7], 2.94% in test [8], 2.13% in test [9] and 3.39% in [10].
Consider `CN(C)c1cc2c(Nc3ccc4nc(Cc5ccccc5)[nH]c4c3)ncnc2cn1`, for which the inhibition in test [1] stood at 3.97%; in test [2], 9.84%; in test [3], 32.1%; in test [4], 7.8%; in test [5] it was 28.7%; in test [6] it was 1.94%. For the same compound, the inhibition in test [7] stood at 8.97%; in test [8], 0.15%; in [9] it was 5.85%; in [10], 2.63%.
As to `CCn1c(-c2nonc2N)nc2cncc(C(=O)N3CC[C@H](N)C3)c21`, the inhibition in [1] stood at 4.61%; in [2], 8.57%; in [3], 7.74%; in [4] it was 6.42%; in test [5], 5.67%; in test [6], 0.47%. The inhibition in test [7] is 3.48%; in test [8] it was 5.74%; in test [9], 5.85%; in test [10] it was 4.23%.
Take `COc1ccc(-c2ccncc2)cc1C(N)=O`: the inhibition in test [1] was 5.79%; in test [2], 4.67%; in test [3] it was 4.69%; in [4], 2.01%; in test [5] it was 4.65%; in test [6] it was 2.57%. Further, the inhibition came to 5.63% in test [7], 3.93% in [8], 5.8% in test [9] and 2.42% in [10].
As for `NS(=O)(=O)c1ccc(N/N=C2\C(=O)Nc3ccc(C(=O)NCCc4c[nH]cn4)cc32)cc1`, the inhibition in test [1] is 7.32%; in test [2], 8.15%; in test [3], 15.6%; in test [4], 5.07%; in test [5], 12.6%; in test [6], 0.87%. In addition, the inhibition in test [7] was 4.99%; in test [8], 8.81%; in [9] it was 12.3%; in [10], 10.8%.
As for `Nc1nc(-c2ccc3c(c2)C(=Cc2cc(Br)c(O)c(Br)c2)C(=O)N3)cs1`, the inhibition was 17.4% in test [1]; 0.87% in test [2]; 6.57% in [3]; 0.59% in [4]; 4.62% in test [5]; -0.02% in test [6]. Further, the inhibition in test [7] is 3.29%; in [8] it was 1.02%; in test [9] it was 4.73%; in [10], 0.81%.
Regarding `COc1cc2ncn(-c3cc(OCc4ccccc4Cl)c(C(N)=O)s3)c2cc1OC`, the inhibition worked out at 4.03% in test [1]; 3.15% in test [2]; 25.6% in [3]; 2.45% in test [4]; 21.1% in [5]; 1.26% in [6]. For the same compound, the inhibition in test [7] was 8.5%; in test [8], -0.6%; in test [9], 19.7%; in [10], 4.75%.
`COc1cc(C)c(NC(=O)CN(C)C)cc1Nc1nc(Nc2cccc(F)c2C(N)=O)c2cc[nH]c2n1`: the inhibition in [1] was 95.6%; in test [2] it was 3.5%; in [3] it was 1.33%; in test [4] it was 2.46%; in [5], -0.14%; in test [6], 2.47%. Further, the inhibition in test [7] was 7.53%; in test [8], 3.32%; in test [9], -1.66%; in [10], 5.47%.
With `c1cnn2ncc(-c3ccnc(Nc4ccc5c(c4)OCCO5)n3)c2c1`, the inhibition in [1] is 21.9%; in test [2], 7.12%; in test [3], 12.7%; in test [4], 4.02%; in test [5], 11%; in test [6], 4.03%. In addition, the inhibition in test [7] is 19.6%; in [8] it was 3.78%; in [9] it was 16.8%; in test [10], 5.35%.
Turning to `COc1ccccc1Nc1ncc(-c2ccccc2)o1`, the inhibition in test [1] came to 4.49%; in test [2], 5.91%; in [3], 8.44%; in test [4] it was 3.58%; in [5] it was 5.77%; in [6], 0.01%. Moreover, the inhibition in test [7] stood at 1.66%; in [8], 10.1%; in test [9], 1.27%; in test [10], 4.33%.
For the compound `COC(=O)Nc1nc2cc(Oc3ccc(NC(=O)Nc4cccc(C(=O)O)c4)cc3)ccc2[nH]1`, the inhibition in [1] was -0.52%; in test [2] it was 0.39%; in test [3], 5.81%; in test [4] it was 0.48%; in test [5], 2.9%; in [6], 0.61%. The inhibition in [7] is 2.01%; in [8], -0.09%; in test [9] it was 11.4%; in test [10], -0.16%.
